This is a sample that favours compounds with a hit; in the whole collection about 2.6% have one here.
PABP FP inh: blocks human PABP binding to poly(A) RNA; 290,000 tested, 1% active; inhibition, % at 35 µM; fluorescence polarization; P11940; AID 2014;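 further: calls also rest on retests at 20 µM and on dose response follow-up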
MLLE-PAM2 inh: inhibitors of microRNA-mediated deadenylation, human PABP1 MLLE binding. P11940. GST-MLLE / FITC-PAM2 fluorescence polarization. inhibition, % at 20 µM. 360,000 tested, 0.36% active. AID 588489; in the data active means inhibition above about 35%, passing the limit was not always enough
PHOSPHO1 inh: inhibitors of human PHOSPHO1 phosphatase; Q8TCT1; recombinant PHOSPHO1, absorbance phosphatase assay; inhibition, % at 13.3 µM; 290,000 tested, 1.1% active; AID 1565; in the data active means inhibition above about 60%
Target sequence (Q8TCT1 whole entry, looked up): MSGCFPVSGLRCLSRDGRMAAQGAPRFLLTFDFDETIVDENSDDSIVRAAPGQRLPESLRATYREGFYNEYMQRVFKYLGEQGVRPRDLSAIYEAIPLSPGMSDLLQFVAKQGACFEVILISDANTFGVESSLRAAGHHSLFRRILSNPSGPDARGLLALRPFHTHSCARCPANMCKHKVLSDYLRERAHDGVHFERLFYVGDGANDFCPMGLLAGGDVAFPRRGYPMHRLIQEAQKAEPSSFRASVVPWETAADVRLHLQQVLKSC
CRFBP-R2 block: CRF-BP/CRF-R2 complex antagonism; HEK293 CRF-R2/CRF-BP, CRF-induced calcium fluorescence; inhibition, % at 11.8 µM; 350,000 tested, 0.59% active; AID 588475;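 active means inhibition of the ligand-induced calcium signal above about 50% at the single tested concentration, limit read from the data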
eIF4H FP inh: inhibitors of RNA binding by human eIF4H; Q15056; eIF4H fluorescence polarization binding assay; inhibition, % at 35 µM; 290,000 tested, 0.94% active; AID 2012;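 further: calls also rest on retests at 20 µM and on dose response follow-up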
Of the large screens only hits and unclear results are named; the others gave an inactive call. Unless noted, how the calls were made is not given here.

Cc1ccc(-n2c(-c3cccc(C)c3)n[nH]c2=S)cc1	PHOSPHO1 inh 101.5
O=C(CCO)c1ccc(O)cc1	PABP FP inh 51, eIF4H FP inh 94
CCn1c(SCC(=O)N/N=C/c2c[nH]c3ccccc23)nnc1-c1ccc(Cl)cc1	eIF4H FP inh active
CCN1C(=O)[C@@H]2[C@@H](c3ccc(SC4CCCCC4)cc3)N3CCC[C@@]3(C(=O)OC)[C@@H]2C1=O	MLLE-PAM2 inh 40 (no result: PABP FP inh, PHOSPHO1 inh, eIF4H FP inh)
COCCN1CSC(=S)N(Cc2ccco2)C1	PHOSPHO1 inh 94
COC(=O)C1CCN(C(=O)C2CC(=O)N(c3ccc(C)c(Cl)c3)C2)CC1 (stereo not drawn)	none (no result: PABP FP inh, PHOSPHO1 inh, eIF4H FP inh)
CCOc1ccc(S(=O)(=O)N(CC(=O)N/N=C/c2ccc(-c3ccc([N+](=O)[O-])cc3)o2)c2ccccc2)cc1	PABP FP inh 22, eIF4H FP inh 79
O=C1NC(=S)S/C1=C\c1ccc(SCc2ccccc2)o1	PABP FP inh 3.2, eIF4H FP inh 80.1
O=c1/c(=C\c2cc([N+](=O)[O-])cc([N+](=O)[O-])c2O)sc2nc3ccccc3n12	PHOSPHO1 inh 67, CRFBP-R2 block 60
CCCCN(c1ccc(C(=O)OC)cc1)S(=O)(=O)c1ccccc1	CRFBP-R2 block 62.8
CCN(CC)c1ccc(/C=C(\C#N)c2ccccn2)cc1	none
Cc1[nH]c2ccc(-c3nnc(SCC(=O)c4ccccc4F)o3)cc2c1C	PHOSPHO1 inh 88
COc1ccc(N(CC(=O)NCCc2ccc(OC)c(OC)c2)S(=O)(=O)c2c(C)noc2C)cc1	CRFBP-R2 block 108
N=c1sccn1CC(=O)Nc1cc(Cl)ccc1Oc1ccccc1	PHOSPHO1 inh 69
COc1cccc2c(=O)n(CC(=O)Nc3ccc(F)cc3)ccc12	none
CCOC(=O)C1(Cc2cccc(Cl)c2)CCCN(C(=O)c2ccco2)C1 (stereo not drawn)	none
CN(Cc1ccccc1)C(=O)Cn1nnc(-c2ccccc2)c1COc1ccc2ccccc2c1	none (no result: PABP FP inh, PHOSPHO1 inh, CRFBP-R2 block, eIF4H FP inh)
N#CC1=C2SCN(Cc3ccccc3)CN2C(=O)CC1c1ccccc1F (stereo not drawn)	PHOSPHO1 inh 83
Cn1c(=O)c(NCCO)c2c3c(cccc31)C(=O)c1ccccc1-2	PABP FP inh inconclusive, eIF4H FP inh inconclusive
CCN(CC)c1ccc(NC2=C(Cl)C(=O)c3ccccc3C2=O)cc1	MLLE-PAM2 inh 44.8, CRFBP-R2 block 58.8
COc1ccc(C(=O)NC(=S)N2CCC(C)CC2)cc1	PHOSPHO1 inh 68.7
O=C(CCOc1ccccc1)Nc1ccc(S(=O)(=O)Nc2ncccn2)cc1	none (no result: PABP FP inh, PHOSPHO1 inh, eIF4H FP inh)
CC(O)(c1ccccc1)c1nc(-c2ccc3c(c2)OCO3)cs1 (stereo not drawn)	none (no result: PABP FP inh, PHOSPHO1 inh, CRFBP-R2 block, eIF4H FP inh)
O=C(CCN1CCCCC1)c1ccc2c(c1)OCO2	CRFBP-R2 block 51
Cc1nc(NC(=S)Nc2ccccc2)sc1C	MLLE-PAM2 inh 37
CCCC1=NN2C(=N)/C(=C\c3ccc(SCc4ccco4)o3)C(=O)N=C2S1	PABP FP inh inconclusive, PHOSPHO1 inh 89.2, eIF4H FP inh inconclusive
Cc1ccc(Nc2c(O)nc[nH]c2=O)cc1	CRFBP-R2 block 73.5 (no result: PABP FP inh, PHOSPHO1 inh, eIF4H FP inh)
Cc1cccc2sc(NC(=O)C3CCCO3)nc12 (stereo not drawn)	none
Cc1cc(S(=O)(=O)Nc2cccc(Cl)c2)c(C)s1	none
COc1ccc(NC(=O)Cc2ccccc2)cn1	eIF4H FP inh inconclusive
Cc1cnc(CNC(=O)c2ccc3sc([C@H]4C[C@H](O)[C@@H](CO)O4)nc3c2)cn1	none (no result: PABP FP inh, PHOSPHO1 inh, CRFBP-R2 block, eIF4H FP inh)
CCOc1cnn(-c2cc(Oc3ccc(C)cc3)ncn2)c(=O)c1Cl	none
Cc1ccccc1-n1c(SCC(=O)c2c(N)n(C)c(=O)n(C)c2=O)nnc1-c1cccnc1	none
COCCNC(=O)C1(C)CCCN(C(=O)c2cccc(OC(F)(F)F)c2)C1 (stereo not drawn)	none (no result: PABP FP inh, PHOSPHO1 inh, CRFBP-R2 block, eIF4H FP inh)
CN(C)CCNC(=O)c1cccc(-c2cccc3nncn23)c1	none (no result: PABP FP inh, PHOSPHO1 inh, CRFBP-R2 block, eIF4H FP inh)
Cc1ccc(NC(=O)COC(=O)CCc2c[nH]c3ccccc23)c(C)c1	CRFBP-R2 block 54 (no result: PABP FP inh, PHOSPHO1 inh, eIF4H FP inh)
O=C(Nc1nc(-c2ccco2)c(-c2ccco2)s1)C1CC(=O)N(c2ccc3c(c2)OCCO3)C1 (stereo not drawn)	PABP FP inh 88, eIF4H FP inh 84
O=C(O)CSC1CC(=O)N(c2ccc(Cl)c(Cl)c2)C1=O (stereo not drawn)	MLLE-PAM2 inh 41
COc1ccc(/C=C(\C#N)c2nc3ccc(C)cc3[nH]2)cc1Oc1ccc(C(F)(F)F)cc1[N+](=O)[O-]	none

Screens from PubChem.
